# DENV2 CPE = DENV2-induced cell death inhibition | DENV2-infected cells, cytopathic effect rescue, plate reader | CPE inhibition, % at 9.99 µM | 350,000 compounds, 1.7% hits | AID 651640; in the data active = CPE inhibition above about 20%, passing the limit was not always enough; inconclusive = no clear call, values can overlap the other calls; tested in BHK-21 cells;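 also: 0% = median of neutral control wells and 100% = median of positive control wells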
# AF4-AF9 inh = inhibitors of human MLL-AF4/AF9 interaction; inhibition, % at 10 µM; AID 651704; AlphaScreen, biotin-AF4 peptide binding to FLAG-AF9; 350,000 compounds, 0.47% hits; P42568;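 active = every replicate reaching a set inhibition limit, whatever the replicate mean, cut at about 25% in these data; inconclusive = mean inhibition reaches that limit but some replicates miss it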;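 also: 0% = plate neutral control median and 100% = total signal loss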
# dFosB act = enhances mouse delta FosB homodimer DNA binding | P13346 | purified delta FosB, TAMRA-CDK5 oligo fluorescence polarization; percent of positive-control signal above neutral wells | activation, % at 25 µM | 340,000 compounds, 0.99% hits | AID 493131;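 active = mean activation above about 17%, with every replicate also reaching it, limit read from the data, passing the limit was not always enough; inconclusive = only one of the two conditions met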
# Target sequence (P13346 whole entry, looked up): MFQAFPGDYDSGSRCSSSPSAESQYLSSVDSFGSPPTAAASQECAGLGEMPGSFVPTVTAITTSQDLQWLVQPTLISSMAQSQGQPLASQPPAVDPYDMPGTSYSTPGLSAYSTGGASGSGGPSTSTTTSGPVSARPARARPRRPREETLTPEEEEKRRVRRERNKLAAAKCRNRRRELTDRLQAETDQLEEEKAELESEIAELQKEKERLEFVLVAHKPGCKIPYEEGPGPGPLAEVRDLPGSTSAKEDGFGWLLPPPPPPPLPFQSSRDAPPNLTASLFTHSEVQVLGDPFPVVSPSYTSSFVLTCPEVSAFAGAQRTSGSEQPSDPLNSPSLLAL
# INS-1E GSIS act = primary screen for activators of insulin secretion dependent on glucose, INS-1E cells, GLuc reporter luminescence. 370,000 compounds, 0.61% hits. INS-1E GLuc reporter insulin secretion, 2-3 h. activation, % at 16.6 µM. AID 743287;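 active = lowest replicate activation of at least 40%, so every replicate reaches that level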;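 also: 0% = median of neutral control wells and 100% = median of IBMX positive control wells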
# RAD52 anneal inh = blocks human RAD52 DNA annealing | recombinant RAD52 DNA annealing, FRET fluorescence | inhibition, % at 18.7 µM | P43351 | 360,000 compounds, 0.46% hits;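 active = every replicate showing at least 50% inhibition; inconclusive = mean inhibition at least 50% but not in every replicate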
# RAD54 branch = RAD54 (human) branch migration inhibition; Q92698; RAD54 Holliday junction branch migration, FAM/BHQ fluorescence; inhibition, % at 10.4 µM; 360,000 compounds, 0.14% hits; AID 602329;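 active = mean normalized replicate activity at least 40 and at least half of replicates scoring 40 or more; inconclusive = only one of the two criteria met; inactive = mean below 40 and under half of replicates reaching 40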;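 also: 0% = median of neutral control wells and 100% = median of positive control wells; inhibitors cause a drop in the FAM fluorescence signal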
# * marks the source's active call; other numbers are inactive results; ? = inconclusive; . = no result given. Sampled rows, rich in hits. Any-hit rate of the full collection: about 3.1%.
SMILES,DENV2 CPE,AF4-AF9 inh,dFosB act,INS-1E GSIS act,RAD52 anneal inh,RAD54 branch
COc1ccc(-c2coc3c(C(=O)NCCN(C)C)cccc23)c(C)c1,-1,8,.,26,26,13
Cc1cccc(CN2C[C@]34C=C[C@@H](C[C@@H]3S2(=O)=O)O4)c1,48*,.,2,0,-1,-8
COCC(=O)Nc1ccc2c(c1)OC[C@H](C)N(C(=O)CC1CC1)C[C@H](C)[C@H](OC)CN(C)C2=O,31*,0,.,6,-1,0
C[C@@H]1CN([C@@H](C)CO)C(=O)c2cc(Br)cnc2O[C@@H]1CN(C)C(=O)c1ccccn1,4,-2,.,16,11,10
COCC(=O)N1[C@H](C#N)[C@@H](c2ccccc2-c2cccc(F)c2)[C@@H]1CO,-4,-2,.,-2,1,.
CCN(CC)C(=O)[C@H]1CC(CC(=O)NC/C=C(\C)CCC=C(C)C)C(=O)N2CCc3c([nH]c4ccc(OC)cc34)[C@]12C (stereo partly drawn),40*,2,-20,-15,-21,-8
CC(=O)Nc1ccc(NC(=O)C(C)OC(=O)CNC(=O)c2sc3ccccc3c2Cl)cc1 (stereo not drawn),.,.,4,25,.,.
Cc1cccc(-c2ccc([C@H]3[C@@H](CO)N4CCCCN(C(=O)c5ccc6c(c5)OCO6)C[C@H]34)cc2)c1,-33,19,.,-30,-25,0
COc1ccc([Si](C)(C)[C@H]2[C@H](CCn3cc([C@H](O)c4ccccc4)nn3)O[C@@]3(C(=O)N(Cc4cccc(N5CCOC5=O)c4)c4ccccc43)[C@@H]2C)cc1,7,-3,.,.,11,-6
COc1cc2c3nnc(-c4ccccc4)c-3cn(Cc3ccccc3F)c2cc1OC,.,.,.,98*,.,.
CC(=C\c1ccco1)/C=C(\C#N)C(=O)NCCc1c[nH]c2ccccc12,58*,9,-13,-18,-24,.
C[C@@H]1CN([C@H](C)CO)C(=O)c2cc(NC(=O)Nc3ccc4c(c3)OCO4)ccc2O[C@H]1CN(C)S(=O)(=O)c1ccccc1,-7,6,.,-9,-7,1
C[C@@H]1CCCCO[C@@H](CN(C)C(=O)Nc2ccc(C(F)(F)F)cc2)[C@H](C)CN([C@@H](C)CO)C(=O)c2cc(NS(=O)(=O)c3ccccc3)ccc2O1,54*,-9,.,6,-30,-1
C[C@@H]1CCCCO[C@@H](CN(C)C(=O)Nc2cccc3ccccc23)[C@@H](C)CN([C@@H](C)CO)C(=O)c2cc(NC(=O)Nc3ccc(C(F)(F)F)cc3)ccc2O1,26*,-3,.,8,-4,.
CS(=O)(=O)c1cccc(-c2nnc(NC(=O)c3ccc(S(=O)(=O)N4CCCC4)cc3)o2)c1,61*,2,-6,31,-16,0
O=C(C[C@@H]1CC[C@@H]2[C@H](COC[C@H](O)CN2Cc2nccs2)O1)NCc1ccc(-c2ccccc2)cc1,-8,0,.,5,0,2
O=C(NCC(F)(F)F)c1ccc(S(=O)(=O)Nc2ccccc2N2CCCC2)cc1,-8,2,53*,11,-39,-2
COc1cccc(NC(=O)Nc2nnc(CC(=O)Nc3ccccc3)s2)c1,8,2,?,-10,-29,2
CCCC#Cc1ccc([C@@H]2[C@@H](CO)N3C(=O)CN(C(=O)Nc4ccc(F)cc4)C[C@H]23)cc1,36*,1,.,-27,-23,.
Cc1csc(NC(=O)CCSCCc2ccccn2)n1,1,42*,-1,0,1,-16
COc1ccc(S(=O)(=O)Nc2ccc3c(c2)C(=O)N([C@H](C)CO)C[C@@H](C)[C@@H](CN(C)Cc2ccc4c(c2)OCO4)O3)cc1,7,2,.,-10,-6,5
COc1ccc2c3c(n(C)c2c1)[C@H](CO)N(S(=O)(=O)c1ccc(C)cc1)CC31CCN(S(=O)(=O)c2ccc(C)cc2)CC1,-6,0,.,13,-5,.
CCOc1ccccc1NC(=O)C(Sc1nnc2ccccn12)c1ccccc1 (stereo not drawn),1,-2,-3,9,-9,.
CS(=O)(=O)N1CCCCC1c1cc(C(=O)Nc2cccc3c2CCCC3)no1 (stereo not drawn),-4,2,.,54*,-11,-14
Cc1[nH]c2ccccc2c1C(=O)CSc1ccccc1,.,.,6,-5,.,-1
CCCCCCCCCCn1c2c(c(=N)c3c1CCC3)CCC2,.,.,-6,339*,.,36
